Assay results published in PubChem BioAssay (NCATS).
Results filed as inconclusive are left out. Entries that show only a call come without a potency. The source made the active and inactive calls. Calls follow the shape of the dose curve; as a rule, active = well fitted cell-killing curve with a large enough effect; inconclusive = small, poorly fitted or top-dose-only effect; inactive = flat fitted curve, though single readings scatter. Where a SMILES comes first, the peptide text is derived from it. Bridges are numbered along the chain shown (N, C = ends). [ ]: non-standard residue; d: D form. The star is where a group is joined. Dab(CH2SO3H) = N[C@@H](CCNCS(=O)(=O)O)C(=O)O; X3 = CC[C@@H](C)CCCCC(=O)*; Dab = NCC[C@H](N)C(=O)O

Assay: qHTS assay to identify small molecule inhibitors of chordoma cells - UCH-2 (AID 1259356)
Details: UCH-2 chordoma viability, CellTiter-Glo ATP luminescence, 48 h; series mostly up to 46.1 µM
Excerpt: NIH Chemical Genomics Center [NCGC]
Chordoma is a rare and slow growing tumor that can occur anywhere along the spine, from the base of the skull to the tailbone. Current treatment options for chordoma is surgery and radiation therapy for those who are not candidates for surgery. But chordomas tend to return in the same location or surrounding areas of the original tumor after surgery and/or radiation. Chemotherapy can slow down the progression of the tumor. As chordoma is slow growing, the general cytotoxic agents that kill fast growing cells are ineffective, and some patients have been reported to respond to molecularly targeted drugs.
NCATS Pharmaceutical Collection (NPC) containing approximately 3000 clinically approved and investigational drugs were used to screen at 15 concentrations in a chordoma cell lines, UCH-2, to identify small molecule compounds that can inhibit chordoma cell growth.
NCGC Assay Protocol Summary:
Human chordoma cell line UCH-2 was dispensed at 800 per well in 4uL of culture medium into white solid bottom 1536-well plates (Corning Life Sciences, Corning, NY) using a Multidrop Combi (Thermo Scientific, Waltham, MA) dispenser. The assay plates were incubated at 37 C and 5% CO2 for an overnight, and then 23nL of compounds dissolved in DMSO and positive control were transferred using a Pintool station (Wako, San Diego, CA). Compound treatment was followed by the addition of 1uL of the combination compounds (1uM Auranofin, 500nM each of Camptothecin, Doxorubicin, Rubitecan, and Topotecan) and assay medium to each well of the assay plates using Flying Reagent Dispenser (FRD, Aurora Discovery, San Diego, CA). The assay plates were incubated at 37 C and 5% CO2 for 48hr. Then 5uL of CellTiter-Glo reagent (Promega Corporation, Madison, WI) was added to each well of the assay plates using FRD. After 30min incubation at room temperature, the luminescence signal was quantified using a ViewLux plate reader (PerkinElmer, Shelton, CT).
Potency is read from the fitted curve at half-maximal effect.

Row | Structure (SMILES) | Potency
1 | CN(C)CC/C=C1/c2ccccc2CSc2ccccc21 | inactive
2 | N[C@H](C(=O)O)[C@@H]1CC(Cl)=NO1 | inactive
3 | CC1=C(/C=C/C(C)=C/C=C/C(C)=C/CO)C(C)(C)CCC1 | inactive
4 | C[C@@H]1[C@H](O)[C@@H](C)/C=C/C=C\C=C\C=C\C=C\C=C\C=C\[C@H](O[C@@H]2O[C@H](C)[C@@H](O)[C@H](N)[C@@H]2O)C[C@@H]2O[C@](O)(C[C@@H](O)C[C@@H](O)[C@H](O)CC[C@@H](O)C[C@@H](O)CC(=O)O[C@H]1C)C[C@H](O)[C@H]2C(=O)O (stereo in doubt) | inactive
5 | O=C(O)C1CCCN1 (stereo not given) | inactive
6 | C=C1CC[C@@H]2[C@](C)(CO)[C@H](O)CC[C@@]2(C)[C@@H]1C/C=C1/C(=O)OC[C@H]1O | inactive
7 | CC1(C)S[C@@H]2[C@H](NC(=O)C(C(=O)O)c3ccsc3)C(=O)N2[C@H]1C(=O)O (stereo not given in full) | inactive
8 | Cc1c(C)c2c(c(C)c1O)CC[C@@](C)(CCC[C@H](C)CCC[C@H](C)CCCC(C)C)O2 | inactive
9 | COc1cc([C@@H]2c3cc4c(cc3[C@@H](O[C@@H]3O[C@@H]5CO[C@@H](C)O[C@H]5[C@H](O)[C@H]3O)[C@H]3COC(=O)[C@H]23)OCO4)cc(OC)c1O | inactive
10 | Nc1nc(N)c2nc(CNc3ccc(C(=O)N[C@@H](CCC(=O)O)C(=O)O)cc3)cnc2n1 | inactive
11 | CCCCCCCCCCCCCC[n+]1ccc(C)cc1 | 25.9 µM (active)
12 | CO[C@H](C(=O)[C@@H](O)[C@@H](C)O)C1Cc2cc3cc(O[C@H]4C[C@@H](O[C@H]5C[C@@H](O)[C@H](O)[C@@H](C)O5)[C@@H](O)[C@@H](C)O4)c(C)c(O)c3c(O)c2C(=O)[C@H]1O[C@H]1C[C@@H](O[C@H]2C[C@@H](O[C@H]3C[C@](C)(O)[C@H](O)[C@@H](C)O3)[C@H](O)[C@@H](C)O2)[C@H](O)[C@@H](C)O1 (stereo not given in full) | inactive
13 | CC1(C)S[C@@H]2[C@H](NC(=O)[C@@H](NC(=O)N3CCNC3=O)c3ccccc3)C(=O)N2[C@H]1C(=O)O | inactive
14 | O=C(O)CN(CCN(CC(=O)O)CC(=O)O)CC(=O)O | inactive
15 | CC(O)CO (stereo not given) | inactive
16 | COc1cc(-c2ccc(-[n+]3nc(-c4ccccc4)nn3-c3ccc([N+](=O)[O-])cc3)c(OC)c2)ccc1-[n+]1nc(-c2ccccc2)nn1-c1ccc([N+](=O)[O-])cc1 | 9.2 µM (active)
17 | CC(=O)N(CC(C)C(=O)O)c1c(I)cc(I)c(N)c1I (stereo not given) | inactive
18 | CN(C)CCCN1c2ccccc2C(C)(C)c2ccccc21 | inactive
19 | CCNC(=O)[C@@H]1CCCN1C(=O)[C@H](CCCN=C(N)N)NC(=O)[C@H](CC(C)C)NC(=O)[C@@H](Cc1c[nH]c2ccccc12)NC(=O)[C@H](Cc1ccc(O)cc1)NC(=O)[C@H](CO)NC(=O)[C@H](Cc1c[nH]c2ccccc12)NC(=O)[C@H](Cc1cnc[nH]1)NC(=O)[C@@H]1CCC(=O)N1 | 18.3 µM (active)
20 | CO[C@H]1C[C@H](O[C@H]2[C@H](C)[C@@H](O[C@@H]3O[C@H](C)C[C@H](N(C)C)[C@H]3OC(C)=O)[C@@H](C)C[C@]3(CO3)C(=O)[C@H](C)[C@@H](OC(C)=O)[C@@H](C)[C@@H](C)OC(=O)[C@@H]2C)O[C@@H](C)[C@@H]1OC(C)=O | inactive

Row | Structure (SMILES) | Potency
21 | CC[C@@H](C)CCCCC(=O)N[C@@H](CCNCS(=O)(=O)O)C(=O)N[C@H](C(=O)N[C@@H](CCNCS(=O)(=O)O)C(=O)N[C@H]1CCNC(=O)[C@H]([C@@H](C)O)NC(=O)[C@H](CCNCS(=O)(=O)O)NC(=O)[C@H](CCNCS(=O)(=O)O)NC(=O)[C@H](CC(C)C)NC(=O)[C@@H](CC(C)C)NC(=O)[C@H](CCNCS(=O)(=O)O)NC1=O)[C@@H](C)O (X3-[Dab(CH2SO3H)]T[Dab(CH2SO3H)][Dab][Dab(CH2SO3H)][dL]L[Dab(CH2SO3H)][Dab(CH2SO3H)]T; lactam 4-C) | inactive
22 | C/C1=C2N=C(/C=C3N=C(/C(C)=C4\[N-][C@@](C)([C@@H]5N=C1[C@](C)(CCC(=O)NCC(C)OP(=O)(O)O[C@H]1[C@@H](O)[C@@H](n6cnc7cc(C)c(C)cc76)O[C@@H]1CO)[C@H]5CC(N)=O)[C@@](C)(CC(N)=O)[C@@H]4CCC(N)=O)[C@@](C)(CC(N)=O)[C@@H]\3CCC(N)=O)C(C)(C)[C@@H]/2CCC(N)=O.CC(=O)O.[Co] (stereo not given in full) | inactive
23 | C=C[C@]1(C)C[C@@H](OC(=O)CSC(C)(C)CNC(=O)[C@H](N)C(C)C)[C@]2(C)[C@H](C)CC[C@]3(CCC(=O)[C@H]32)[C@@H](C)[C@@H]1O | inactive
24 | OCC(S)CS (stereo not given) | inactive
25 | Cc1ccccc1 | inactive
26 | CCCC(=O)O[C@]1(C(=O)COC(C)=O)CC[C@H]2[C@@H]3C[C@H](F)C4=CC(=O)C=C[C@]4(C)[C@@]3(F)[C@@H](O)C[C@@]21C | inactive
27 | COc1ccc(C[C@@H](C)NC[C@H](O)c2ccc(O)c(NC=O)c2)cc1 | inactive
28 | C[C@@H]1CCC2[C@@H](C)[C@@H](O)O[C@@H]3O[C@@]4(C)CC[C@@H]1[C@@]23OO4 (stereo not given in full) | inactive
29 | CO/N=C(\C(=O)N[C@@H]1C(=O)N2C(C(=O)O)=C(CSc3cnns3)CS[C@H]12)c1csc(N)n1 | inactive
30 | COC(=O)CCC(=O)CN | inactive
31 | CCC(=O)OCC(=O)[C@@]1(OC(=O)CC)[C@H](C)C[C@H]2[C@H]3[C@H]([C@@H](O)C[C@@]21C)[C@@]1(C)C=CC(=O)C=C1C[C@H]3Cl | inactive
32 | CC(=O)N[C@@H](CC(=O)N[C@@H](CCC(=O)O)C(=O)O)C(=O)O | inactive
33 | CC[C@@H](C(=O)O)[C@@H]1O[C@@H]([C@@H](C)[C@H](O)[C@H](C)C(=O)[C@H](CC)[C@H]2O[C@]3(C=C[C@@H](O)[C@]4(CC[C@@](C)([C@H]5CC[C@](O)(CC)[C@H](C)O5)O4)O3)[C@H](C)C[C@@H]2C)[C@@H](C)C[C@@H]1C | 8.2 µM (active)
34 | CNC(C)[C@@H]1CC[C@@H](N)[C@@H](O[C@H]2[C@H](O)[C@@H](O[C@H]3OC[C@](C)(O)[C@H](NC)[C@H]3O)[C@H](N)C[C@@H]2N)O1 (stereo not given in full) | inactive
35 | NCc1ccccc1CC(=O)N[C@@H]1C(=O)N2C(C(=O)O)=C(CSc3nnnn3CC(=O)O)CS[C@H]12 | inactive
36 | CCN(CC)CCOc1ccc(-c2nc3cc(Cl)ccc3s2)cc1 | inactive
37 | C[C@H]1C[C@H]2[C@@H]3CCC4=CC(=O)C=C[C@]4(C)[C@@]3(F)[C@@H](O)C[C@]2(C)[C@@]1(O)C(=O)CO | inactive
38 | IC(I)I | inactive
39 | CC(C)(C)NC(=O)[C@@H]1C[C@@H]2CCCC[C@@H]2CN1C[C@@H](O)[C@H](Cc1ccccc1)NC(=O)[C@H](CC(N)=O)NC(=O)c1ccc2ccccc2n1 | inactive
40 | O=C1CSC2(CCN(CCCN3c4ccccc4Sc4ccc(Cl)cc43)CC2)N1 | inactive
